This note sets out measurements from PubChem BioAssay.

Assay [1] can be described thus: inhibitors of TNFa-induced NFkB p65 translocation, primary screen, imaging, HUVEC, MLSMR starter and 10KST1 sets (AID 438;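 active means inhibition above 20% together with a positive visual image hit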;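 further: compound added about 3h40 before a 20 min TNFalpha stimulation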;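 on inhibition: signal is the nuclear over cytoplasmic p65 intensity ratio per well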). Particulars: HUVEC TNFa-induced p65 nuclear translocation; cell count: measured here: nuclei count (cytotoxicity indicator), at 2.08 µM; inhibition: at 2 µM, stronger effect = higher value, 0% TNFa-plus-vehicle, 100% no-TNFa wells.
Assay [2] in a line: inhibitors of mutant huntingtin aggregation, primary screen, imaging, exon1htt(103Q)mCFP cells, high-content imaging (AID 483;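 active means visual image review flags a hit and inhibition of aggregation exceeds 20%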;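 further: compound exposure lasted 3 days before fixation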;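 on nuclei count: percent of the per-plate median nuclei count of sample wells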). The settings on record: exon1htt(103Q)mCFP cell line, aggregate imaging, at 2 µM; inhibition of aggregation: stronger effect = higher value; nuclei count: measured here: cell count, toxicity.
Assay [3] can be described thus: inhibitors of E-selectin induction by TNFa, primary screen, imaging, HUVEC, immunofluorescence, MLSMR starter and 10KST1 sets (AID 487;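 active means visually confirmed hit in the image check and inhibition above 20%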;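 on inhibition: signal is fraction of cell area covered by stained E-selectin grains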;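 on nuclei count: 100% = median nuclei count of all wells on the same plate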). The settings on record: HUVEC TNFalpha-induced E-selectin immunofluorescence imaging, at 2 µM; inhibition: stronger effect = higher value; nuclei count: measured here: cell number, toxicity.
For assay [4], the target named is Voltage-gated potassium channel subunit beta-2 (Rattus norvegicus) (UniProt P62483). As to the kind of experiment: KvBeta enzyme negative modulators, primary screen, biochemical, NADPH fluorescence (AID 622;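 active means fluorescence slope higher than the sample average by over 3 SD, cut at about -0.22 in these data, passing the limit was not always enough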;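 further: slope of raw intensity against log time taken from 70 to 1610 s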). Particulars: recombinant KvBeta, 4-cyanobenzaldehyde reduction, at 10 µM, stronger effect = higher value.
The target is the same in assay [5]. Put plainly: KvBeta positive modulators, primary screen, biochemical, NADPH fluorescence (AID 623;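 active means NADPH fluorescence slope more negative than the mean of all samples by about 3 SD, 99.7% confidence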;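 further: fluorescence intensity change per second fitted from 20 to 320 s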). Particulars: Recombinant KvBeta, NADPH fluorescence decrease slope, 10 min; at 10 µM; stronger effect = lower value.
The target of assay [6] is Alpha-2C adrenergic receptor (Homo sapiens) (UniProt P18825). Put plainly: modulators of alpha2C/GIRK thallium flux, primary screen, cell-based, HEK293 alpha2C/GIRK1/2 (AID 624).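 Further: slope of fluorescence ratio to pre-addition baseline per second over 15 to 24 s.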 Particulars: thallium flux BTC fluorescence, at 10 µM, actives lie on both sides.
Assay [7] can be described thus: inhibitors of Sendai virus-induced IRF3 signaling, primary screen, TLR/RLR signaling modifier project, cell-based, Sendai virus stimulus, luciferase, 10K MLSCN set (AID 602276;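 active means inhibition at or above 50% at 10 µM; inactive means inhibition below 50%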;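 further: firefly luciferase from ISG56 promoter only with Renilla not read in this screen; 0% = Sendai virus plus DMSO and 100% = medium plus DMSO without virus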). The settings on record: HEK293 RL24 IRF3 luciferase reporter, at 10 µM, stronger effect = higher value.
Assay [8] in a line: inhibitors of poly I:C-induced TLR3 signaling, primary screen, cell-based, poly I:C stimulus, luciferase, 10K MLSCN set (AID 602277;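 active means inhibition of the reporter signal at or above 50%; inactive means inhibition below 50%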). The settings on record: HEK293-TLR3 RL24 IRF3 luciferase reporter, at 10 µM, stronger effect = higher value.

Active and inactive are the calls of the source.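 How the source made its calls, unless noted: active means fluorescence slope after compound addition differing from the mean of all screened samples at 99.7% confidence, in either direction; inactive means the rest.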

Sequence of Alpha-2C adrenergic receptor (Homo sapiens) (P18825 whole entry, looked up): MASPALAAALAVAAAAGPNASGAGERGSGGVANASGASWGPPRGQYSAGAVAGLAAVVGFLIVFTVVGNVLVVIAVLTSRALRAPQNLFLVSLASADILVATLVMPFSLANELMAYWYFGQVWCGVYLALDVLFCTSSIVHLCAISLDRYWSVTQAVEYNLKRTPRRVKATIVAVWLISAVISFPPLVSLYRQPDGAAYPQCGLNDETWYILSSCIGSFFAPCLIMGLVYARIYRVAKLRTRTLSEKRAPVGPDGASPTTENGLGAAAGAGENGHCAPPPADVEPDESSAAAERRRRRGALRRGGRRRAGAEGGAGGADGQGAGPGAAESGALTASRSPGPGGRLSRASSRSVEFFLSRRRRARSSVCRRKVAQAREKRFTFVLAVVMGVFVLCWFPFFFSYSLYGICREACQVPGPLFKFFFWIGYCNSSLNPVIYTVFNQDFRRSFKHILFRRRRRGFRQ
Sequence of Voltage-gated potassium channel subunit beta-2 (Rattus norvegicus) (P62483 whole entry, looked up): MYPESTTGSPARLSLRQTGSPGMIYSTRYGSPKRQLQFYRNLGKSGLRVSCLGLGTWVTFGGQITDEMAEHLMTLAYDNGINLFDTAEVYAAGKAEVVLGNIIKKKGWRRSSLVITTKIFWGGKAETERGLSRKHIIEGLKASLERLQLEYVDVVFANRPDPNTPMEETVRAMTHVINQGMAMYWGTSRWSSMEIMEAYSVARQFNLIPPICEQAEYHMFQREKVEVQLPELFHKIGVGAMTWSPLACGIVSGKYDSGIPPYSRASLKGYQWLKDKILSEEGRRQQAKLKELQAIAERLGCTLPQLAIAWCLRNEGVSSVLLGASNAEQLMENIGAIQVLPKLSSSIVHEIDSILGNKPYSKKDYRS

On to `Cc1ccc(SC(C)c2nc(-c3ccccc3)no2)cc1` (centres undefined), for which, in assay [1], the cell count came out at 283. Besides, the inhibition in assay [1] is -7.5% (inactive); in assay [3] it was 51.9% (active); in assay [7], -11.7% (inactive); in assay [8], -42.5% (inactive). Further, the inhibition of aggregation in assay [2] was 8.1% (inactive). In addition, the figures for the nuclei count in assay [2] and in assay [3] were 105% and 42.1%, respectively. Besides, the fluorescence slope in assay [4] was -0.416 (inactive). For the same compound, the NADPH fluorescence slope in assay [5] was -4.5e-05 (inactive). For the same compound, in assay [6], the slope is 0.00449 (inactive).

Take `Cc1nnc(SCC(=O)N(C(C)C)C(C)C)nc1C`: the cell count in assay [1] came to 430. For the same compound, the inhibition in assay [1] is 7% (inactive); in assay [3], -106% (inactive); in assay [7], 6.7% (inactive); in assay [8], 8.25% (inactive). Moreover, the inhibition of aggregation in assay [2] was -8.2% (inactive). Further, the figures for the nuclei count in assay [2] and in assay [3] were 101% and 115%, respectively. The fluorescence slope in assay [4] was -0.599 (inactive). For the same compound, the NADPH fluorescence slope in assay [5] was -3.9e-05 (inactive). For the same compound, the slope in assay [6] was 0.00322 (inactive).

For the compound `CSC1=NCCN1C(=O)c1ccc(S(=O)(=O)N2CCCC2)cc1`, in assay [1], the cell count is 611. Besides, the inhibition in assay [1] was 0.8% (inactive); in assay [3], -7.2% (inactive); in assay [7] it was 11.2% (inactive); in assay [8] it was 33.2% (inactive). Also, the inhibition of aggregation in assay [2] is 9.6% (inactive). In addition, the values for the nuclei count in assay [2] and in assay [3] were 107% and 105%, respectively. In addition, the fluorescence slope in assay [4] was -0.592 (inactive). For the same compound, the NADPH fluorescence slope in assay [5] was -1.6e-05 (inactive). Besides, in assay [6], the slope was 0.00671 (inactive).

Turning to `O=C(c1ccc(-c2ccccc2)cc1)N1CCN(c2ncccn2)CC1`, the cell count in assay [1] stood at 332. For the same compound, the inhibition in assay [1] is -21.2% (inactive); in assay [3] it was -38.6% (inactive); in assay [7], 2.14% (inactive); in assay [8], 28.8% (inactive). Moreover, the inhibition of aggregation in assay [2] is 11.5% (inactive). For the same compound, the nuclei count in assay [2] was 76%; in assay [3], 85.3%. In addition, the fluorescence slope in assay [4] was -0.429 (inactive). Moreover, the NADPH fluorescence slope in assay [5] is -2.4e-06 (inactive). In addition, the slope in assay [6] is 0.00541 (inactive).

In the case of `CCCCN(Cc1cc2cc(OC)ccc2[nH]c1=O)C(=O)c1ccccn1`, in assay [1], the cell count worked out at 339. Besides, the inhibition in assay [1] is -17.9% (inactive); in assay [3], -11.8% (inactive); in assay [7], -4.21% (inactive); in assay [8], 98.1% (active). Also, in assay [2], the inhibition of aggregation was -18.3% (inactive). Further, the nuclei count in assay [2] was 101%; in assay [3] it was 89.4%. Besides, the fluorescence slope in assay [4] was -0.332 (inactive). Besides, the NADPH fluorescence slope in assay [5] was -6.3e-05 (inactive). For the same compound, in assay [6], the slope was 0.00511 (inactive).

On to `Cc1cc(C(=O)NCCCN2CCOCC2)n(-c2ccccc2)n1`, for which, in assay [1], the cell count amounted to 624. Also, the inhibition in assay [1] is 3.3% (inactive); in assay [3], -29.6% (inactive); in assay [7] it was 9.1% (inactive); in assay [8], 24.9% (inactive). Further, in assay [2], the inhibition of aggregation was -11.9% (inactive). Also, the nuclei count in assay [2] is 92.5%; in assay [3], 115%. Besides, in assay [4], the fluorescence slope was -0.519 (inactive). For the same compound, the NADPH fluorescence slope in assay [5] is -2.1e-05 (inactive). In addition, the slope in assay [6] is 0.00682 (inactive).

Turning to `COc1ccc(NC(=O)c2cc(C3CC3)on2)c(OC)c1`, the cell count in assay [1] turned out to be 603. Besides, the inhibition in assay [1] is -2.9% (inactive); in assay [3] it was -29.1% (inactive); in assay [7] it was -6.03% (inactive); in assay [8], 2.94% (inactive). Further, in assay [2], the inhibition of aggregation was -2.2% (inactive). Moreover, the nuclei count in assay [2] is 116%; in assay [3] it was 107%. For the same compound, the fluorescence slope in assay [4] is -0.587 (inactive). For the same compound, the NADPH fluorescence slope in assay [5] was -4.2e-05 (inactive). Moreover, the slope in assay [6] was 0.00532 (inactive).

In the case of `COc1ccc(CC(=O)Nc2c3c(nn2-c2cccc(Cl)c2)CS(=O)C3)cc1` (centres undefined), the cell count in assay [1] was 466. For the same compound, the inhibition in assay [1] was 5.7% (inactive); in assay [3], -43.1% (inactive); in assay [7] it was 9.81% (inactive); in assay [8], 14.2% (inactive). In addition, in assay [2], the inhibition of aggregation was -8.1% (inactive). Also, the nuclei count was found to be 101% in assay [2] and 87.6% in assay [3]. In addition, the fluorescence slope in assay [4] is -0.492 (inactive). For the same compound, in assay [5], the NADPH fluorescence slope was 2.6e-05 (inactive). Moreover, in assay [6], the slope was 0.00562 (inactive).

For `COCCN(Cc1cc2cccc(C)c2[nH]c1=O)C(=O)c1ccccc1`, the cell count in assay [1] worked out at 298. Further, the inhibition is -22.3% (inactive) in assay [1], -23.9% (inactive) in assay [3], 7.15% (inactive) in assay [7] and 16.3% (inactive) in assay [8]. Further, in assay [2], the inhibition of aggregation is 3.6% (inactive). The nuclei count in assay [2] was determined as 91.8%; in assay [3], 124%. Also, the fluorescence slope in assay [4] was -0.372 (inactive). In assay [5], the NADPH fluorescence slope is -5.9e-05 (inactive). In addition, the slope in assay [6] was 0.00564 (inactive).

As for `O=C(NC1CC1)c1ccc(S(=O)(=O)NCC2CCCCC2)cc1`, the cell count in assay [1] turned out to be 535. For the same compound, the inhibition was -8% (inactive) in assay [1], -58.9% (inactive) in assay [3], 3.23% (inactive) in assay [7] and 5.07% (inactive) in assay [8]. In addition, the inhibition of aggregation in assay [2] is 18.7% (inactive). Also, the values for the nuclei count in assay [2] and in assay [3] were 102% and 112%, respectively. In addition, the fluorescence slope in assay [4] was -0.508 (inactive). Moreover, the NADPH fluorescence slope in assay [5] is 2.4e-05 (inactive). Also, the slope in assay [6] is 0.00635 (inactive).

`Cc1nc(NC2=NCN(CC3CCCO3)CN2)nc2ccccc12` (centres undefined): in assay [1], the cell count was found to be 346. In addition, the inhibition in assay [1] is -11.7% (inactive); in assay [3] it was 29% (inactive); in assay [7], 15.3% (inactive); in assay [8], 28.6% (inactive). Besides, in assay [2], the inhibition of aggregation is 28.4% (active). The results for the nuclei count in assay [2] and in assay [3] were 84.3% and 98.5%, respectively. The fluorescence slope in assay [4] was -0.548 (inactive). Moreover, in assay [5], the NADPH fluorescence slope was -8.4e-06 (inactive). In addition, the slope in assay [6] was 0.00499 (inactive).

On to `FC(F)(F)c1cc(-c2ccco2)nc(N2CCOCC2)n1`, for which the cell count in assay [1] was 645. In addition, the inhibition is -8.5% (inactive) in assay [1], -83.2% (inactive) in assay [3], 16.2% (inactive) in assay [7] and 15.5% (inactive) in assay [8]. Moreover, in assay [2], the inhibition of aggregation was -15% (inactive). The nuclei count turned out to be 89% in assay [2] and 118% in assay [3]. Besides, in assay [4], the fluorescence slope was -0.586 (inactive). Further, in assay [5], the NADPH fluorescence slope was -1.4e-05 (inactive). Moreover, the slope in assay [6] is 0.00435 (inactive).

As for `CCCCc1n[nH]c2c1C(=O)CC(C)(C)C2`, the cell count in assay [1] was 712. Besides, the inhibition in assay [1] was -28.4% (inactive); in assay [3], -75.3% (inactive); in assay [7] it was 3.68% (inactive); in assay [8], 19.2% (inactive). In addition, in assay [2], the inhibition of aggregation is 3.8% (inactive). In addition, the nuclei count was 113% in assay [2] and 120% in assay [3]. For the same compound, the fluorescence slope in assay [4] is -0.449 (inactive). Moreover, in assay [5], the NADPH fluorescence slope is -4.7e-05 (inactive). The slope in assay [6] is 0.00506 (inactive).

In the case of `COc1ccccc1-n1c(=O)[nH]c2c(C(N)=O)nc(-c3cccnc3)nc21`, the cell count in assay [1] was determined as 679. The inhibition in assay [1] was -5.2% (inactive); in assay [3] it was -19.1% (inactive); in assay [7], 15.6% (inactive); in assay [8], -10.2% (inactive). Besides, the inhibition of aggregation in assay [2] was -20.4% (inactive). Moreover, the nuclei count amounted to 101% in assay [2] and 104% in assay [3]. Besides, the fluorescence slope in assay [4] is -0.516 (inactive). In addition, in assay [5], the NADPH fluorescence slope is -3.5e-06 (inactive). In assay [6], the slope is 0.00612 (inactive).
